Measurements reported in PubChem BioAssay (EPA / NIEHS).
Results filed as inconclusive are left out. The source holds several records for some structures; these can differ, active in one and inactive in another. Active and inactive are the calls of the source. Rule for the calls, unless noted: active = hit-call score of the fitted dose curve at least 0.9, where 1 is the maximum; inconclusive = response in the unintended direction; inactive = score below 0.9.

How the values were obtained:
[1] = target: Bile acid receptor (Homo sapiens) (UniProt Q96RI1); assay: ATG_FXR_TRANS: Attagene TRANS-FACTORIAL HepG2 Assay for Farnesoid X Receptor (FXR) (AID 2282979); conditions: HepG2 Attagene TRANS FXR-GAL4 reporter transcription;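 note: hits raise reporter mRNA above DMSO so AC50 marks FXR activation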
Method in brief: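 Chimeric FXR-GAL4 activity in transiently transfected human HepG2 liver cells is scored as induction of reporter mRNA after 24 h of dosing. Detection uses RT-PCR with fluorescent labelling and capillary electrophoresis, with DMSO serving as baseline.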

[2] = target: Oxysterols receptor LXR-alpha (Homo sapiens) (UniProt Q13133); assay: ATG_LXRa_TRANS: Attagene TRANS-FACTORIAL HepG2 Assay for human Liver X Receptor alpha (LXRa) (AID 2282980); conditions: HepG2 Attagene TRANS reporter, LXRa transactivation
Method in brief: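 Transient HepG2 transfectants, 24 h dosing, RT-PCR/CE mRNA reporter quantitation; gain-of-signal vs DMSO.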

[3] = target: Oxysterols receptor LXR-beta (Homo sapiens) (UniProt P55055); assay: ATG_LXRb_TRANS: Attagene TRANS-FACTORIAL HepG2 Assay for human Liver X Receptor beta (LXRb) (AID 2282981); conditions: HepG2 Attagene TRANS GAL4-LXRb reporter, mRNA
Method in brief: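 HepG2 cells transiently transfected with GAL4-UAS reporter units for chimeric NR-Gal4 proteins, dosed for 24 h. Reporter transcripts measured by RT-PCR and capillary electrophoresis; gain-of-signal fitting relative to DMSO.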

[4] = target: Hepatocyte nuclear factor 4-alpha (Homo sapiens) (UniProt P41235); assay: ATG_HNF4a_TRANS: Attagene TRANS-FACTORIAL HepG2 Assay for human Hepatocyte Nuclear Factor 4 alpha (HNF4a) (AID 2282982); conditions: HepG2 HNF4a transactivation reporter, mRNA readout
Method in brief: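 HepG2 cells transiently transfected with HNF4a-Gal4 chimera and GAL4-UAS reporter units, dosed for 24 h. Reporter mRNA measured by RT-PCR, fluorescent primer extension and capillary electrophoresis; gain-of-signal fitted relative to DMSO.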

[5] = ATG_M_06_TRANS: Attagene TRANS-FACTORIAL HepG2 Assay for M06 Transcription Factor (Internal Marker) (AID 2282983); conditions: HepG2 Attagene TRANS M06 internal marker reporter;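 note: reporter transcript level by RT-PCR then capillary electrophoresis fluorescence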
Method in brief: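 Measured by capillary electrophoresis of fluorescently labelled RT-PCR products, this endpoint reflects reporter mRNA in HepG2 cells harbouring exogenous NR-GAL4 reporter constructs after 24 h exposure, with DMSO as baseline.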

[6] = ATG_M_32_TRANS: Attagene TRANS-FACTORIAL HepG2 Assay for M32 Transcription Factor (Internal Marker) (AID 2282984); conditions: HepG2 Attagene TRANS M32 internal marker reporter;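 note: transcript level of a background control reporter unit measured by RT-PCR and capillary electrophoresis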
Method in brief: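 HepG2 cells transiently transfected with GAL4-UAS reporter units, dosed for 24 hours. Reporter mRNA quantified by RT-PCR, 6-FAM labelling, HpaI digestion and capillary electrophoresis; internal-marker signal fitted upward relative to DMSO.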

[7] = target: Transcriptional activator Myb (Homo sapiens) (UniProt P10242); assay: ATG_Myb_CIS: Attagene CIS-FACTORIAL HepG2 Assay for human Myeloblastosis (Myb) Proto-Oncogene Transcription Factor (AID 2282986; active = hit-call score of the fitted dose curve at least 0.9, where 1 is the maximum; inactive = score below 0.9); conditions: HepG2 Attagene CIS-FACTORIAL Myb reporter transcription; actives raise or lower the signal
Method in brief: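 Multiplexed cis-reporter system in HepG2: transient transfection, 24 h treatment, mRNA readout by RT-PCR and capillary electrophoresis. Both increases and decreases are scored versus DMSO negative control.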

[8] = target: Nuclear respiratory factor 1 (Homo sapiens) (UniProt Q16656); assay: ATG_NRF1_CIS: Attagene CIS-FACTORIAL HepG2 Assay for human Nuclear Respiratory Factor 1 (NRF1) Orphan Gene (AID 2282987; active = hit-call score of the fitted dose curve at least 0.9, where 1 is the maximum; inactive = score below 0.9); conditions: HepG2 NRF1 cis-element reporter, Attagene multiplex; actives raise or lower the signal
Method in brief: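 Endogenous factor activity was captured via cis-element-driven reporter transcripts in HepG2 cells. Following 24 h chemical treatment, transcripts were quantified by RT-PCR and capillary electrophoresis.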

[9] = target: Nuclear receptor subfamily 4 group A member 2 (Homo sapiens) (UniProt P43354); assay: ATG_NURR1_TRANS: Attagene TRANS-FACTORIAL HepG2 Assay for human Nuclear Receptor Related Protein 1 (NURR1) (AID 2282985); conditions: HepG2 Attagene TRANS reporter, mRNA readout
Method in brief: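 HepG2 cells transiently transfected with NURR1-Gal4 chimera and GAL4-UAS reporter units; after 24 hr compound exposure, reporter mRNA quantified by RT-PCR and capillary electrophoresis; gain of signal fitted against DMSO.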

Hepatocyte nuclear factor 4-alpha (Homo sapiens), sequence (P41235 whole entry, looked up, the tested form may be a part): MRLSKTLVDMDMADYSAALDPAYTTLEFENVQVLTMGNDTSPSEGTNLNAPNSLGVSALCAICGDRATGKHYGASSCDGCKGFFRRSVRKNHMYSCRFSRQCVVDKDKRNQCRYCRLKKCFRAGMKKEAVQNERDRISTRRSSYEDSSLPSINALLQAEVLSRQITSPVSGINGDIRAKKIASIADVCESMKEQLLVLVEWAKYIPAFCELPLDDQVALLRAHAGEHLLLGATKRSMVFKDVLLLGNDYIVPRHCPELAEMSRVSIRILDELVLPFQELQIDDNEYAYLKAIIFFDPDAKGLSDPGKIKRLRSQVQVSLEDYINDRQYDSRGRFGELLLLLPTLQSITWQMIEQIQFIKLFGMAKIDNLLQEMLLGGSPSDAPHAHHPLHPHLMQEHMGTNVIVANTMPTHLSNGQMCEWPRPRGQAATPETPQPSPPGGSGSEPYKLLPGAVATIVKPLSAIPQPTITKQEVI
Oxysterols receptor LXR-beta (Homo sapiens), sequence (P55055 whole entry, looked up, the tested form may be a part): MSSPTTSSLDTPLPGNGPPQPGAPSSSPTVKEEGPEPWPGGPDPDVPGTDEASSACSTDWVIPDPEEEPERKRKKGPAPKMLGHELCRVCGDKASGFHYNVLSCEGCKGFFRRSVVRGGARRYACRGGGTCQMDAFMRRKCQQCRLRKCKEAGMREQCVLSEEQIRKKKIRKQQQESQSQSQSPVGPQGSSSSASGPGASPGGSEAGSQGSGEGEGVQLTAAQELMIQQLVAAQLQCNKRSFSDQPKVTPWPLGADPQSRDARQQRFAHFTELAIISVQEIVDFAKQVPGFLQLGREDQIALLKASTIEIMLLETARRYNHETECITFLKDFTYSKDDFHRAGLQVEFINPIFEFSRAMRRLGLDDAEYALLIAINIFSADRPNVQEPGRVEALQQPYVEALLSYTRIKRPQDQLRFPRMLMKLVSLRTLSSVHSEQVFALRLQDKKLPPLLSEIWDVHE
Oxysterols receptor LXR-alpha (Homo sapiens), sequence (Q13133 whole entry, looked up): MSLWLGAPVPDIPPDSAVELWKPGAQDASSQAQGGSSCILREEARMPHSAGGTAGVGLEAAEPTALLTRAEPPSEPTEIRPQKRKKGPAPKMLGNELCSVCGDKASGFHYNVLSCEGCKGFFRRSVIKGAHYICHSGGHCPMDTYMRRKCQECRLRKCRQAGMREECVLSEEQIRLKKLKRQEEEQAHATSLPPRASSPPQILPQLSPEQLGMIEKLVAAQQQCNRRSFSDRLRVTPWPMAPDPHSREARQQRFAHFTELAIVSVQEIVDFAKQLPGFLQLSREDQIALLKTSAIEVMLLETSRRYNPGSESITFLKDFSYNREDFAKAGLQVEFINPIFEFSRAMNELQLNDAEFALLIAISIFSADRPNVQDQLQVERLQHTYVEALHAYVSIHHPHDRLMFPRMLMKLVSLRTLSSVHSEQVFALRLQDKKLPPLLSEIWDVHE
Transcriptional activator Myb (Homo sapiens), sequence (P10242 whole entry, looked up): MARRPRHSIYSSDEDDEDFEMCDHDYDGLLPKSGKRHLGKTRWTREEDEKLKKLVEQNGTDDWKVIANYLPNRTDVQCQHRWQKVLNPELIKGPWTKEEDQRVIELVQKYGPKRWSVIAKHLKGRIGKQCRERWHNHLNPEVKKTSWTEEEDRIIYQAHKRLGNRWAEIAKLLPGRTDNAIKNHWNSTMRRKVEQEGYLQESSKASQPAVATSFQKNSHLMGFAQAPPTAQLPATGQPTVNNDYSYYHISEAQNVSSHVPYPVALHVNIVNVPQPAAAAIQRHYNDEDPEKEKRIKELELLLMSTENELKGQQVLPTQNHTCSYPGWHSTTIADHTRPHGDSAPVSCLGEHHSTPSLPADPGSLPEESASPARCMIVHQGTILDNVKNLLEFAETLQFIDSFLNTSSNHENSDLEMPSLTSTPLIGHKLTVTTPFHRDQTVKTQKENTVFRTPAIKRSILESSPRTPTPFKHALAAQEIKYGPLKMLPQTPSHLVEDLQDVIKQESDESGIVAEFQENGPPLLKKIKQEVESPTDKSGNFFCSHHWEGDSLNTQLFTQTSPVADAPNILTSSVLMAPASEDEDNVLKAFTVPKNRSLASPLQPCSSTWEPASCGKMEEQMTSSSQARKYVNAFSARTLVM
Nuclear receptor subfamily 4 group A member 2 (Homo sapiens), sequence (P43354 whole entry, looked up, the tested form may be a part): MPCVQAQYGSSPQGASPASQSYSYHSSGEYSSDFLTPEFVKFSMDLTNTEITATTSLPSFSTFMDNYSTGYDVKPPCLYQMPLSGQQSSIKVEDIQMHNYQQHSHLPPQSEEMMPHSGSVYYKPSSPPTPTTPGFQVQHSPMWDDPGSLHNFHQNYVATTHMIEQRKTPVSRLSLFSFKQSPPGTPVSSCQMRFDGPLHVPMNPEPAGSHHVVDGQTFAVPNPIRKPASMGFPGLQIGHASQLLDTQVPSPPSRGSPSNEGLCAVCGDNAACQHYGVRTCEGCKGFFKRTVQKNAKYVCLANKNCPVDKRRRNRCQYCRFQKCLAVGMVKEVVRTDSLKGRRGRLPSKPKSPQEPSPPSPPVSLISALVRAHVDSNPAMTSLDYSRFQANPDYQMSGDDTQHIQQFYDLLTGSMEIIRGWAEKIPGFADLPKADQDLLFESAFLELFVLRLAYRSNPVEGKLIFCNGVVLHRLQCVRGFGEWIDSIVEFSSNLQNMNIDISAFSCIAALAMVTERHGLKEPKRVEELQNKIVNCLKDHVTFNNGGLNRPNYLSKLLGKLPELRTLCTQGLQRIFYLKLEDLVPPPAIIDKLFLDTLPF
Bile acid receptor (Homo sapiens), sequence (Q96RI1 whole entry, looked up, the tested form may be a part): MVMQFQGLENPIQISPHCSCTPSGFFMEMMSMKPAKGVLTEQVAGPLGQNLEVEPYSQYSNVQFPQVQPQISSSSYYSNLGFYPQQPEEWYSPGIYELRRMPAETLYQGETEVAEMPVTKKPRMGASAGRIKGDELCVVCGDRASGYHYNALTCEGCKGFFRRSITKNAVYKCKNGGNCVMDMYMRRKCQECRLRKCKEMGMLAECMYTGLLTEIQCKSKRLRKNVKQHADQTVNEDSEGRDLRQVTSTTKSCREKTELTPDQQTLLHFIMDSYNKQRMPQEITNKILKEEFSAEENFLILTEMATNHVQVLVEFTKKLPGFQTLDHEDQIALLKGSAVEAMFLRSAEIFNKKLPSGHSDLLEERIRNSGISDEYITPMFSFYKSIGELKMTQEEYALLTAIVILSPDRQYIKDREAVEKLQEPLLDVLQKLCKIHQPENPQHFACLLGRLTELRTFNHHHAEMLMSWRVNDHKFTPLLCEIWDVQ
Nuclear respiratory factor 1 (Homo sapiens), sequence (Q16656 whole entry, looked up): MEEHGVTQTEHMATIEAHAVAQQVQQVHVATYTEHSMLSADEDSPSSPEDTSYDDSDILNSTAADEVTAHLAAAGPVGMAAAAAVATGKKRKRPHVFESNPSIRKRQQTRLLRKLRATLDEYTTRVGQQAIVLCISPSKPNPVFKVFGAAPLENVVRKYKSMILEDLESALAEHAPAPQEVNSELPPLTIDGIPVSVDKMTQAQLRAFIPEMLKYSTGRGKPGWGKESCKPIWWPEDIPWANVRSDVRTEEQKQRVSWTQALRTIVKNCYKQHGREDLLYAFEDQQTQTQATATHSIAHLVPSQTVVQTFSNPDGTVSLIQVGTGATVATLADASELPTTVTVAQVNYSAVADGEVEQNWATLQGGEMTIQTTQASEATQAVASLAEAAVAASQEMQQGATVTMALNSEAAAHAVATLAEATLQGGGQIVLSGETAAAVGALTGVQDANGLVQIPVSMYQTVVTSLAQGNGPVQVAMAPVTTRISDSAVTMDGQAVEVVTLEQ

For `CCCCCCCCCCCCCCCCCC[N+](C)(C)Cc1ccccc1`, the outcome [1] was “inactive”, the outcome [2] was “inactive” and the outcome [3] was “inactive”. For the same compound, the AC50 [4] was 50 µM (active), the outcome [5] was “inactive” and the outcome [6] was “inactive”. For the same compound, the outcome [7] was “inactive” and the outcome [8] was “inactive”.

In the case of `CC(C)(C)c1ccc(O)c(O)c1`, the outcome [1] is reported as “inactive”, the outcome [2] is reported as “inactive” and the outcome [3] is reported as “inactive”. For the same compound, the outcome [4] was “inactive”, the outcome [6] was “inactive” and the outcome [9] was “inactive”. For the same compound, the outcome [7] was “inactive” and the outcome [8] was “inactive”.

In the case of `Cc1cc(C(C)(C)C)c(O)c(C(C)(C)C)c1`, the outcome [1] is reported as “inactive”, the outcome [2] is reported as “inactive” and the outcome [3] is reported as “inactive”. For the same compound, the outcome [5] was “inactive”, the outcome [6] was “inactive” and the outcome [7] was “inactive”. The AC50 [8] was 94.7 µM (active) and the outcome [8] was “inactive”.

For `OCCN1CN(CCO)CN(CCO)C1`, the outcome [1] was “inactive”, the outcome [2] was “inactive” and the outcome [3] was “inactive”. The outcome [4] was “inactive”, the outcome [6] was “inactive” and the outcome [7] was “inactive”. The outcome [8] was “inactive”.

In the case of `CC1CNCC(C)O1` (stereo unspecified), the outcome [1] is reported as “inactive”, the outcome [2] is reported as “inactive” and the outcome [3] is reported as “inactive”. The outcome [4] was “inactive”, the outcome [5] was “inactive” and the outcome [6] was “inactive”. The outcome [7] was “inactive” and the outcome [8] was “inactive”.

For `O=P(O)(O)CCC(F)(F)C(F)(F)C(F)(F)C(F)(F)C(F)(F)C(F)(F)C(F)(F)C(F)(F)F`, the outcome [1] was “inactive”, the outcome [2] was “inactive” and the outcome [3] was “inactive”. For the same compound, the outcome [4] was “inactive”, the outcome [6] was “inactive” and the outcome [7] was “inactive”. For the same compound, the outcome [8] was “inactive”.

With `NNc1nc(-c2ccc([N+](=O)[O-])cc2)cs1` the outcome [1] was “inactive”, the outcome [2] was “inactive” and the outcome [3] was “inactive”. For the same compound, the outcome [4] was “inactive”, the outcome [5] was “inactive” and the outcome [9] was “inactive”. For the same compound, the outcome [7] was “inactive” and the outcome [8] was “inactive”.

In the case of `CCCCCCc1ccc(N)cc1`, the outcome [1] is reported as “inactive”, the outcome [2] is reported as “inactive” and the outcome [3] is reported as “inactive”. The outcome [4] was “inactive”, the outcome [6] was “inactive” and the outcome [7] was “inactive”. For the same compound, the outcome [8] was “inactive”.

With `CCc1cccc(CC)c1NC(=O)C(=O)O` the outcome [1] was “inactive”, the outcome [2] was “inactive” and the outcome [3] was “inactive”. For the same compound, the outcome [5] was “inactive”, the outcome [6] was “inactive” and the outcome [7] was “inactive”. For the same compound, the outcome [8] was “inactive”.

For `CC(=O)Nc1ccc(S(N)(=O)=O)cc1`, the outcome [1] was “inactive”, the outcome [2] was “inactive” and the outcome [3] was “inactive”. For the same compound, the outcome [4] was “inactive”, the outcome [5] was “inactive” and the outcome [6] was “inactive”. For the same compound, the outcome [7] was “inactive” and the outcome [8] was “inactive”.

In the case of `O=C(O)CCC(F)(F)C(F)(F)C(F)(F)C(F)(F)C(F)(F)F`, the outcome [1] is reported as “inactive”, the outcome [2] is reported as “inactive” and the outcome [3] is reported as “inactive”. For the same compound, the outcome [4] was “inactive”, the outcome [5] was “inactive” and the outcome [6] was “inactive”. The outcome [9] was “inactive”, the outcome [7] was “inactive” and the outcome [8] was “inactive”.

With `O=C(Nc1cccc([N+](=O)[O-])c1)c1cc2ccccc2cc1O` the outcome [1] was “inactive”, the outcome [2] was “inactive” and the outcome [3] was “inactive”. The outcome [4] was “inactive”, the outcome [7] was “inactive” and the outcome [8] was “inactive”.

With `OCC1CCC(CO)CC1` (stereo unspecified) the outcome [1] was “inactive”, the outcome [2] was “inactive” and the outcome [3] was “inactive”. The outcome [9] was “inactive”, the outcome [7] was “inactive” and the outcome [8] was “inactive”.

In the case of `CCC(=O)C=Cc1ccc(OC)cc1`, the outcome [1] is reported as “inactive”, the outcome [3] is reported as “inactive” and the outcome [4] is reported as “inactive”. The outcome [5] was “inactive”, the outcome [9] was “inactive” and the AC50 [7] was 137 µM (active). The outcome [8] was “inactive”.

In the case of `C/C=C/C(=O)C1=C(C)CCCC1(C)C`, the outcome [1] is reported as “inactive”, the outcome [2] is reported as “inactive” and the AC50 [4] is reported as 159 µM (active). For the same compound, the outcome [6] was “inactive”, the outcome [7] was “inactive” and the outcome [8] was “inactive”.

For `O=C1OC(=O)C(F)(F)C1(F)F`, the outcome [1] was “inactive”, the outcome [2] was “inactive” and the outcome [3] was “inactive”. For the same compound, the outcome [6] was “inactive”, the outcome [7] was “inactive” and the outcome [8] was “inactive”.

For `C=COC(=O)C(C)(C)CCCCCC`, the outcome [1] was “inactive”, the outcome [2] was “inactive” and the outcome [4] was “inactive”. The outcome [5] was “inactive”, the outcome [6] was “inactive” and the outcome [9] was “inactive”. For the same compound, the outcome [7] was “inactive” and the outcome [8] was “inactive”.

For `C=CC(C)(CCC=C(C)C)OC(C)=O` (stereo unspecified), the outcome [1] was “inactive”, the outcome [2] was “inactive” and the outcome [3] was “inactive”. For the same compound, the outcome [6] was “inactive”, the outcome [9] was “inactive” and the outcome [7] was “inactive”. For the same compound, the outcome [8] was “inactive”.

With `CCCCCCCCC(C)=O` the outcome [1] was “inactive”, the outcome [2] was “inactive” and the outcome [3] was “inactive”. For the same compound, the outcome [7] was “inactive” and the outcome [8] was “inactive”.

In the case of `CCOC(=O)CN[C@@H](C(=O)N1CC[C@H]1C(=O)NCc1ccc(/C(N)=N/O)cc1)C1CCCCC1`, the outcome [1] is reported as “inactive”, the outcome [3] is reported as “inactive” and the outcome [4] is reported as “inactive”. The outcome [5] was “inactive”, the outcome [6] was “inactive” and the outcome [7] was “inactive”. The outcome [8] was “inactive”.

In the case of `CCCCc1oc2ccccc2c1C(=O)c1cc(I)c(OCCN(CC)CC)c(I)c1`, the outcome [1] is reported as “inactive”, the outcome [2] is reported as “inactive” and the outcome [3] is reported as “inactive”. The outcome [6] was “inactive” and the outcome [7] was “inactive”.

With `O=C(OC(=O)C(F)(F)C(F)(F)F)C(F)(F)C(F)(F)F` the outcome [1] was “inactive”, the outcome [2] was “inactive” and the outcome [4] was “inactive”. For the same compound, the outcome [7] was “inactive” and the outcome [8] was “inactive”.

With `C=CC(=O)OCCC(F)(F)C(F)(F)C(F)(F)C(F)(F)C(F)(F)C(F)(F)F` the outcome [1] was “inactive”, the outcome [2] was “inactive” and the outcome [9] was “inactive”. The outcome [7] was “inactive” and the outcome [8] was “inactive”.

For `CCCCCCCCC1CCC(=O)O1` (stereo unspecified), the outcome [1] was “inactive”, the outcome [2] was “inactive” and the outcome [5] was “inactive”. For the same compound, the outcome [6] was “inactive”, the outcome [7] was “inactive” and the outcome [8] was “inactive”.

With `Cc1[nH]nc2c1N=C(c1ccccc1Cl)c1cc([N+](=O)[O-])ccc1N2` the outcome [1] was “inactive”, the outcome [2] was “inactive” and the outcome [3] was “inactive”. The outcome [6] was “inactive”, the outcome [9] was “inactive” and the outcome [7] was “inactive”. The AC50 [8] was 1.16 µM (active).

In the case of `FC(OC(F)(F)C(F)(F)C(F)(F)F)C(F)(F)F` (stereo unspecified), the outcome [1] is reported as “inactive”, the outcome [2] is reported as “inactive” and the outcome [3] is reported as “inactive”. For the same compound, the outcome [5] was “inactive”, the outcome [7] was “inactive” and the outcome [8] was “inactive”.

For `CCN(CC)CC`, the outcome [1] was “inactive”, the outcome [2] was “inactive” and the outcome [5] was “inactive”. The outcome [6] was “inactive”, the outcome [9] was “inactive” and the outcome [7] was “inactive”. For the same compound, the outcome [8] was “inactive”.

In the case of `O=C(c1cc(O)c(O)c(O)c1)c1ccc(O)c(O)c1O`, the outcome [1] is reported as “inactive”, the outcome [2] is reported as “inactive” and the outcome [4] is reported as “inactive”. For the same compound, the outcome [5] was “inactive”, the outcome [6] was “inactive” and the outcome [7] was “inactive”. For the same compound, the outcome [8] was “inactive”.
